# Measured values published in publication PMC7862700, “An all-to-all approach to the identification of sequence-specific readers for epigenetic DNA modifications on cytosine”.
# Tests used:
# Assay in all cases: DAPPL (digital affinity profiling via proximity ligation, sequencing); 10 mM Tris-HCl pH 7.5, 50 mM NaCl, 1 mM DTT, 4% glycerol, room temperature, 30 min; GST-TFs on glutathione beads, 16-mer random dsDNA library, 0.1% formaldehyde crosslink after washing; high values mean tight binding
# [1] = target: T1, FEV (Homo sapiens, UniProt Q99581 1-238); conditions: protein: recombinant; tags: N-terminal GST; dsDNA, one strand shown
# T1 sequence: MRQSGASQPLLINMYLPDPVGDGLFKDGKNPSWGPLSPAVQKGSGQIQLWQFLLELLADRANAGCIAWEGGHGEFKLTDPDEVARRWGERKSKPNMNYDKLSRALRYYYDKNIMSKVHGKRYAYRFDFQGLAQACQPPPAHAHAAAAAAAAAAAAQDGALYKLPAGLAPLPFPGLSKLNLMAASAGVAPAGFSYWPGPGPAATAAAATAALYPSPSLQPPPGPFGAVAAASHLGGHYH
# Method in brief: (§1)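 Human transcription factors fused to GST were expressed in yeast, captured on glutathione beads, given DNA barcodes and pooled with a GST-only negative control. Pools were incubated with 200 nmole of a 16-mer random double-stranded DNA library in Tris/NaCl/DTT/glycerol buffer at room temperature for 30 min. They were then washed, crosslinked with 0.1% formaldehyde, proximity-ligated (BsaI/T4 ligase, 1 h, 37 °C), PCR-amplified and sequenced on an Illumina NextSeq500. Binding signal is each 6-mer's read frequency for a factor divided by its frequency for the GST control.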
# [2] = target: ETV5 (Homo sapiens, UniProt P41161 1-510); conditions: protein: recombinant; tags: N-terminal GST; dsDNA, one strand shown
# Method in brief: as §1
# [3] = target: HSF1 (Homo sapiens, UniProt Q00613 1-529); conditions: protein: recombinant; tags: N-terminal GST; chain copies: 3; dsDNA, one strand shown
# Method in brief: as §1
# [4] = target: T2, SPIC (Homo sapiens, UniProt Q8N5J4 1-248); conditions: protein: recombinant; tags: N-terminal GST; dsDNA, one strand shown
# T2 sequence: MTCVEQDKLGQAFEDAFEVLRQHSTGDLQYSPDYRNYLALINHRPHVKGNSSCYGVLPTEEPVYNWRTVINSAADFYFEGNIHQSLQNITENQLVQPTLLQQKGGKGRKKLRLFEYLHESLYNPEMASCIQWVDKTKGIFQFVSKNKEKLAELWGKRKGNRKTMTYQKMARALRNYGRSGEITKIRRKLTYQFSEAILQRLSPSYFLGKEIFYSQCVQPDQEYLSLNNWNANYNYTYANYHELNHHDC
# Method in brief: as §1
# [5] = target: ELF4 (Homo sapiens, UniProt Q99607 1-663); conditions: protein: recombinant; tags: N-terminal GST; dsDNA, one strand shown
# Method in brief: as §1
# [6] = target: T3, ELK4 (Homo sapiens, UniProt P28324-2 1-405); conditions: protein: recombinant; tags: N-terminal GST; dsDNA, one strand shown
# T3 sequence: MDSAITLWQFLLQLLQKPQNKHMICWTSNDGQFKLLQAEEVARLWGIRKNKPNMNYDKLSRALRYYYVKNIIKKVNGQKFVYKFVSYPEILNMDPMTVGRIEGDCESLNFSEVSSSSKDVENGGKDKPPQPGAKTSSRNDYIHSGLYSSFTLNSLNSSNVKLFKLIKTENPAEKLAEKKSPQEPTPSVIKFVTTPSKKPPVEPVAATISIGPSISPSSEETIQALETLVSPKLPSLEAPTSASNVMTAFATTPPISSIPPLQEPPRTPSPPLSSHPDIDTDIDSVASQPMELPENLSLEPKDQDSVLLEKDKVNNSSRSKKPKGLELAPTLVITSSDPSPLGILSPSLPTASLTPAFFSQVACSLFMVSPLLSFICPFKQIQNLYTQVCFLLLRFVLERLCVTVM
# Method in brief: as §1
# [7] = target: T4, ETV2 (Homo sapiens, UniProt O00321 1-342); conditions: protein: recombinant; tags: N-terminal GST; dsDNA, one strand shown
# T4 sequence: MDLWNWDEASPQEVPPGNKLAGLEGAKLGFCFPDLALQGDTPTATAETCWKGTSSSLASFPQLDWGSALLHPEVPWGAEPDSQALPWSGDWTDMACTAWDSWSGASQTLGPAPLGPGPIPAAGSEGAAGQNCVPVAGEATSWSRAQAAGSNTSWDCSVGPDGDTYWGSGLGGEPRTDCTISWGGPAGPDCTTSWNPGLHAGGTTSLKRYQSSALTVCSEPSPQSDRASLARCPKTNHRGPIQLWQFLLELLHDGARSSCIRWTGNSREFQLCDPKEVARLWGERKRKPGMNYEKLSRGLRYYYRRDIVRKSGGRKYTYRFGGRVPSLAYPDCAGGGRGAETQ
# Method in brief: as §1
# [8] = target: T5, ELF3 (Homo sapiens, UniProt P78545 1-371); conditions: protein: recombinant; tags: N-terminal GST; dsDNA, one strand shown
# T5 sequence: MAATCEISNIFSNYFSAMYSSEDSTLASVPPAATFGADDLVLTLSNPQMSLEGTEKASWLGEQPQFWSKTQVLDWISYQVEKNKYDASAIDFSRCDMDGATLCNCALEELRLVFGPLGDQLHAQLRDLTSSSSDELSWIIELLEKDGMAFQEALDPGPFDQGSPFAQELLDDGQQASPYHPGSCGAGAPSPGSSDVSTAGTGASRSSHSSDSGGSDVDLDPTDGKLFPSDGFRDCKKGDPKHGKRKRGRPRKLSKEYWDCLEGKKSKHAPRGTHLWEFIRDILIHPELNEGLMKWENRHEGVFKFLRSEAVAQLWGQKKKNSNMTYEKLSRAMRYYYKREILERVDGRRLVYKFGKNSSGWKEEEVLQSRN
# Method in brief: as §1
# [9] = target: CRX (Homo sapiens, UniProt O43186 1-299); conditions: protein: recombinant; tags: N-terminal GST; dsDNA, one strand shown
# Method in brief: as §1
# [10] = target: ETV1 (Homo sapiens, UniProt P50549 1-477); conditions: protein: recombinant; tags: N-terminal GST; dsDNA, one strand shown
# Method in brief: as §1
# [11] = target: T6, ERF (Homo sapiens, UniProt P50548 1-548); conditions: protein: recombinant; tags: N-terminal GST; dsDNA, one strand shown
# T6 sequence: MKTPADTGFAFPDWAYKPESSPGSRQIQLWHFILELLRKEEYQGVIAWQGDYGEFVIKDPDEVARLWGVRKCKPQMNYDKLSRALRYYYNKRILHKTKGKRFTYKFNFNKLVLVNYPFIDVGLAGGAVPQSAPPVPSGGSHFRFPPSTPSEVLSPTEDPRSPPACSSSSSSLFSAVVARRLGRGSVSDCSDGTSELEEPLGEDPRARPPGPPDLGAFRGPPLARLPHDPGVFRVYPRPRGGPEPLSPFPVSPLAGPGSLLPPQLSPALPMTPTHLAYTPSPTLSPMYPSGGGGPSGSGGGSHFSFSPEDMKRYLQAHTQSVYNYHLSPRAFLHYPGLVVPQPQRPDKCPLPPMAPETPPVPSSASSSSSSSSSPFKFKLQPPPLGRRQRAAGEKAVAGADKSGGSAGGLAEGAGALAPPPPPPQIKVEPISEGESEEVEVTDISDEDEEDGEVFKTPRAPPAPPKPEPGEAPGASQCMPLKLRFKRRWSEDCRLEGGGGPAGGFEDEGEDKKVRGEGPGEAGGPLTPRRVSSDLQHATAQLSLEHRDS
# Method in brief: as §1
# [12] = target: T7, ETV3L (Homo sapiens, UniProt Q6ZN32 1-361); conditions: protein: recombinant; tags: N-terminal GST; dsDNA, one strand shown
# T7 sequence: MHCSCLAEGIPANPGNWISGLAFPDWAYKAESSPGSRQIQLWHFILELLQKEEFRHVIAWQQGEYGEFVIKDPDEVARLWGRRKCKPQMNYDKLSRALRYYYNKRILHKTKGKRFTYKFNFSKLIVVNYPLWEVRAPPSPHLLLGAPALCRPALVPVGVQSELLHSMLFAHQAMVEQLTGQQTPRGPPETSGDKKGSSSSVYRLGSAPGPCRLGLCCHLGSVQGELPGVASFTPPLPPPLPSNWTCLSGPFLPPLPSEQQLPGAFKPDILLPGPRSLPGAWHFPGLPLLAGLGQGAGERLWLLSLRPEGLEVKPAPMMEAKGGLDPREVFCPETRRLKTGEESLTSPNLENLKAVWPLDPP
# Method in brief: as §1
# [13] = target: T8, ETS2 (Homo sapiens, UniProt P15036 1-469); conditions: protein: recombinant; tags: N-terminal GST; dsDNA, one strand shown
# T8 sequence: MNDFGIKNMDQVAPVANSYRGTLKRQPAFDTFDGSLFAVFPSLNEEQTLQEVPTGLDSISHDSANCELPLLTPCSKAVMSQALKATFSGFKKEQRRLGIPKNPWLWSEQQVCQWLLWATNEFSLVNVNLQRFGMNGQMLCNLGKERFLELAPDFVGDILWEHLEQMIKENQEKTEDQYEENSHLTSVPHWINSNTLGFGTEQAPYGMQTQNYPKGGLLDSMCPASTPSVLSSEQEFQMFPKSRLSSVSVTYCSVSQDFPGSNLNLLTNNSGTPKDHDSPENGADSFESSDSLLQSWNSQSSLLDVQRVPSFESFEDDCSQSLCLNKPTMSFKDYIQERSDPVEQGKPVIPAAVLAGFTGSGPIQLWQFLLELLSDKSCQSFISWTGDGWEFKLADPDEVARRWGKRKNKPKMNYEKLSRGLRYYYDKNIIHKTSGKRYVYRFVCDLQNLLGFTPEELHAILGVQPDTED
# Method in brief: as §1
# [14] = target: T9, SPDEF (Homo sapiens, UniProt O95238 1-335); conditions: protein: recombinant; tags: N-terminal GST; dsDNA, one strand shown
# T9 sequence: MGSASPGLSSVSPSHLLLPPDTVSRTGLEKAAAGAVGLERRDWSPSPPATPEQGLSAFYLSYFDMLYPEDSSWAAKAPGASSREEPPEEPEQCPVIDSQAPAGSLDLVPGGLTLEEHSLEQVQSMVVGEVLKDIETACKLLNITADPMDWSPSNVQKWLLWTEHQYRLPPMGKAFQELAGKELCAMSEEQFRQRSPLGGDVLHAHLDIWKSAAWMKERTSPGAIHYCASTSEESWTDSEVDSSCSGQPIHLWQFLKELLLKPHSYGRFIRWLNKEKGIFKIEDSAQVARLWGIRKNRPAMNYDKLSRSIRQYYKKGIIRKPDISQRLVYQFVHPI
# Method in brief: as §1
# [15] = target: T10, ETV7 (Homo sapiens, UniProt Q9Y603 1-341); conditions: protein: recombinant; tags: N-terminal GST; dsDNA, one strand shown
# T10 sequence: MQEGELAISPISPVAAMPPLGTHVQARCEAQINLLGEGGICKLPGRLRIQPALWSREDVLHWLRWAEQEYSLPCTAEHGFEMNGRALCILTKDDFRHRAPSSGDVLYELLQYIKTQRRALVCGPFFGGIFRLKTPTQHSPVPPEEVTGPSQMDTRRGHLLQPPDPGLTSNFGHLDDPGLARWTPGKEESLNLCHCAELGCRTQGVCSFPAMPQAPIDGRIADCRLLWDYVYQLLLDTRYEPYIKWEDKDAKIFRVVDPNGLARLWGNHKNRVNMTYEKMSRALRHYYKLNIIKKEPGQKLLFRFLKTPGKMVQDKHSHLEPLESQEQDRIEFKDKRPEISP
# Method in brief: as §1
# [16] = target: T11, ELF5 (Homo sapiens, UniProt Q9UKW6-2 1-255); conditions: protein: recombinant; tags: N-terminal GST; dsDNA, one strand shown
# T11 sequence: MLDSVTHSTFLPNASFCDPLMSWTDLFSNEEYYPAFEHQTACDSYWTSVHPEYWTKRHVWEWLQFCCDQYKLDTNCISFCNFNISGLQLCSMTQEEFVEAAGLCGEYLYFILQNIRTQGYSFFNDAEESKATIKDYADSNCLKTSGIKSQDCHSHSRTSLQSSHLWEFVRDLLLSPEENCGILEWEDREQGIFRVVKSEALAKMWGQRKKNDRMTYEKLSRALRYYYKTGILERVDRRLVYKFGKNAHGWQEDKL
# Method in brief: as §1
# [17] = target: T12, ETV3 (Homo sapiens, UniProt P41162-2 1-143); conditions: protein: recombinant; tags: N-terminal GST; dsDNA, one strand shown
# T12 sequence: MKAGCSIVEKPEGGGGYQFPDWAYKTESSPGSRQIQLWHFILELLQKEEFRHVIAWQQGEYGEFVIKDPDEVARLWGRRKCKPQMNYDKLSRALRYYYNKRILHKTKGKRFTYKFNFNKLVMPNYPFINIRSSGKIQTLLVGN
# Method in brief: as §1
# [18] = target: ETV6 (Homo sapiens, UniProt P41212 1-452); conditions: protein: recombinant; tags: N-terminal GST; dsDNA, one strand shown
# Method in brief: as §1
# Sequence of ELF4 (Q99607 whole entry): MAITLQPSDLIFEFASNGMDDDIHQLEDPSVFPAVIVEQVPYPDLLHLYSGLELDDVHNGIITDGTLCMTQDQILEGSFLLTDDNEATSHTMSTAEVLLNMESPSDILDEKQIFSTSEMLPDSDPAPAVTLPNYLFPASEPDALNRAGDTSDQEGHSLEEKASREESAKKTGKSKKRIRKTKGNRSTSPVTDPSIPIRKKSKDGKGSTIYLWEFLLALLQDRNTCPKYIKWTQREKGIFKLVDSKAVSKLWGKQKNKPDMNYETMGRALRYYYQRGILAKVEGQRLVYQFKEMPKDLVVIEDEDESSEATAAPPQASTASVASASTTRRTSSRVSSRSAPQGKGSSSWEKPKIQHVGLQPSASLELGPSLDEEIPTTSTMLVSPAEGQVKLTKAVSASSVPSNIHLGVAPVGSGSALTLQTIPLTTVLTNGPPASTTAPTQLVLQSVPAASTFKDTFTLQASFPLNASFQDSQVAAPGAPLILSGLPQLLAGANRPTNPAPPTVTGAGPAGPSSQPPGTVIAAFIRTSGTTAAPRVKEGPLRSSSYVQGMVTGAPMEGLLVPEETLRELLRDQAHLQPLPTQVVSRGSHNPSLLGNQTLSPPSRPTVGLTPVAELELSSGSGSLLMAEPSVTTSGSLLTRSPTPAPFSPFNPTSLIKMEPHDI
# Sequence of ETV1 (P50549 whole entry): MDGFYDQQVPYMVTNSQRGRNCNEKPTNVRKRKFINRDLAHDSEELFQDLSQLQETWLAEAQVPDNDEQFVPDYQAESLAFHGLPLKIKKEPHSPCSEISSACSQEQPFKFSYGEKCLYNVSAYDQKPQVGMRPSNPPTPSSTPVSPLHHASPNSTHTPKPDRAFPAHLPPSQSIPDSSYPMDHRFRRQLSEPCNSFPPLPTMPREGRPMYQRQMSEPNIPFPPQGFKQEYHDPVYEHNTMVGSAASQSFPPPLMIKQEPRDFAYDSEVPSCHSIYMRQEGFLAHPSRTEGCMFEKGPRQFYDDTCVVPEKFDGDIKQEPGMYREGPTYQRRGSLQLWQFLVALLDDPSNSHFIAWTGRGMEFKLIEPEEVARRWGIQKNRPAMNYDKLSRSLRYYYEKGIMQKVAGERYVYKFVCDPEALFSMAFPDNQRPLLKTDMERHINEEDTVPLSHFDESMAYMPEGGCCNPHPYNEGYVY
# Sequence of CRX (O43186 whole entry): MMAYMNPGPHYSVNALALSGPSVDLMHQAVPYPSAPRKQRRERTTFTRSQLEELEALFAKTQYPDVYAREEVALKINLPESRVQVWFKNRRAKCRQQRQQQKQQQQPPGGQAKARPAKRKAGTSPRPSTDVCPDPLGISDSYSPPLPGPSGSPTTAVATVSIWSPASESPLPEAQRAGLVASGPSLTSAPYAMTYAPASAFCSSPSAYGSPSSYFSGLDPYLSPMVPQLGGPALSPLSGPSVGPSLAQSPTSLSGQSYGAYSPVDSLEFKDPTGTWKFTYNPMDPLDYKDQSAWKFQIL
# Sequence of ETV5 (P41161 whole entry): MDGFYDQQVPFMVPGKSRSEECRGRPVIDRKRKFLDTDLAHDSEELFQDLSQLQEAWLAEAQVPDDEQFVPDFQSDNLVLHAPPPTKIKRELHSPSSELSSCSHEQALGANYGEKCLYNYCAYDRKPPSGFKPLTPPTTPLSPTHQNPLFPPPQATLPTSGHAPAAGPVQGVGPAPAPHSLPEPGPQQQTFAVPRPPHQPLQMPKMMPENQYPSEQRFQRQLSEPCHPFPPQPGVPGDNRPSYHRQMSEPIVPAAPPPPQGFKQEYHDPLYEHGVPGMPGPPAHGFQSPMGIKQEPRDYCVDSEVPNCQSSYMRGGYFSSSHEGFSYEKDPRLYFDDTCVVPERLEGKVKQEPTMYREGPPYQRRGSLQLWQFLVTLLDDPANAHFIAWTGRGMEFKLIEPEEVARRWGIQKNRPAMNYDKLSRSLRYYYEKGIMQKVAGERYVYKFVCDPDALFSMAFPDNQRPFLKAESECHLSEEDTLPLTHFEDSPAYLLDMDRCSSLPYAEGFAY
# Sequence of ETV6 (P41212 whole entry): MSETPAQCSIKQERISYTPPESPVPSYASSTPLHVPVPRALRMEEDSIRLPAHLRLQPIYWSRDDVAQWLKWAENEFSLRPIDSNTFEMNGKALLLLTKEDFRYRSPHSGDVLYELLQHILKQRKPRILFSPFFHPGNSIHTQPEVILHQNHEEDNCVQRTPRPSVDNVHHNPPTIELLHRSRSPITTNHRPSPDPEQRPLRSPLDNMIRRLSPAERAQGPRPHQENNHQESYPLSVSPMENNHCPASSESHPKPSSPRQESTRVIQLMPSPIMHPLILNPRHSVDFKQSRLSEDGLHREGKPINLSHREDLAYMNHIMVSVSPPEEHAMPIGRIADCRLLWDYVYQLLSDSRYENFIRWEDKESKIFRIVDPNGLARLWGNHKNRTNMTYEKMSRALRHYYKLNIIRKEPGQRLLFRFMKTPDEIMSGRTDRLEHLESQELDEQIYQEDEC
# Sequence of HSF1 (Q00613 whole entry): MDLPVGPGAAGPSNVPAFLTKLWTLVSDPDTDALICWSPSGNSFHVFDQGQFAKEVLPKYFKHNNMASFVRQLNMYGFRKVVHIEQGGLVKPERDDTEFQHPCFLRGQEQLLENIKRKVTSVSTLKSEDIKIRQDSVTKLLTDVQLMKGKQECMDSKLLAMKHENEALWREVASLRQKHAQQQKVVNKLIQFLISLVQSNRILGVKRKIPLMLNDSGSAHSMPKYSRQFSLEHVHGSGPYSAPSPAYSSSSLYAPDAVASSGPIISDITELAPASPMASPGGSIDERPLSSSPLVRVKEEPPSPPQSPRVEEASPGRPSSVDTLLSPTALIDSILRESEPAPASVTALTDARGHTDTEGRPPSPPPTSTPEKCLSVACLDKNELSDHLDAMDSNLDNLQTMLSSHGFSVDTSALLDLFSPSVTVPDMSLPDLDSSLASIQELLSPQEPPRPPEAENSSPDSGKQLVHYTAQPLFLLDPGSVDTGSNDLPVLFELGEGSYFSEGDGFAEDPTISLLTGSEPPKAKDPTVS
sequence,measurement,setting,value
TGCTAT,binding signal,[1],"1.39 fold enrichment (6-mer frequency, TF over GST control)"
same,binding signal,[2],"1.43 fold enrichment (6-mer frequency, TF over GST control)"
same,binding signal,[3],"1.22 fold enrichment (6-mer frequency, TF over GST control)"
same,binding signal,[4],"1.37 fold enrichment (6-mer frequency, TF over GST control)"
same,binding signal,[5],"1.37 fold enrichment (6-mer frequency, TF over GST control)"
same,binding signal,[6],"1.57 fold enrichment (6-mer frequency, TF over GST control)"
same,binding signal,[7],"1.71 fold enrichment (6-mer frequency, TF over GST control)"
same,binding signal,[8],"1.6 fold enrichment (6-mer frequency, TF over GST control)"
same,binding signal,[9],"1.3 fold enrichment (6-mer frequency, TF over GST control)"
same,binding signal,[10],"1.31 fold enrichment (6-mer frequency, TF over GST control)"
same,binding signal,[11],"1.33 fold enrichment (6-mer frequency, TF over GST control)"
same,binding signal,[12],"1.4 fold enrichment (6-mer frequency, TF over GST control)"
same,binding signal,[13],"1.52 fold enrichment (6-mer frequency, TF over GST control)"
same,binding signal,[14],"1.48 fold enrichment (6-mer frequency, TF over GST control)"
same,binding signal,[15],"1.43 fold enrichment (6-mer frequency, TF over GST control)"
same,binding signal,[16],"1.33 fold enrichment (6-mer frequency, TF over GST control)"
same,binding signal,[17],"1.45 fold enrichment (6-mer frequency, TF over GST control)"
same,binding signal,[18],"1.38 fold enrichment (6-mer frequency, TF over GST control)"
